Shown are actives, neighbours in structure and some others; about 21% of the full set was active somewhere.
VP16 counter: inhibits Gal4-VP16 luciferase reporter, ROR gamma counter-screen; hit rate 3.5% among 310,000; Potency, µM (highest dose often 53.6 µM), without a hit: at the highest dose activity, negative = inhibition, most hits filed as inhibitors; Drosophila S2 Gal4-VP16 UAS-luciferase, luminescence, 20 h; AID 2546;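 note: Gal4-VP16 expression switched on by copper sulfate through the metallothionein promoter; potency is the fitted concentration of half-maximal effect; nearly all actives have a fitted effect of over 50% in size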
IL-1B inflam inh: inhibitors of inflammasome signaling (IL-1 beta secretion); AID 743279; THP-1 LPS/ATP IL-1B secretion, AlphaLISA, 16 h; hits give low values; hit rate 4.7% among 360,000; activity change, % at 57.5 µM; in the data active = activity change below about -50%; inconclusive = mostly about -30% to -49%
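Secreted IL-1B measured by AlphaLISA bead assay after 16 h compound exposure of THP-1 cells; compounds (final up to 57.5 uM) added 1 h before LPS (250 ng/mL) and ATP (1.25 mM) stimulation; lower signal means less secretion.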
TDP1 cell CPT: growth inhibition of DT40 Tdp1-/-;hTDP1 cells with camptothecin (screen for TDP1 inhibitors) | Potency, µM (top dose mostly 46.2 µM), for the others: at the top dose activity change, negative = growth inhibition, usual class: inhibitors | AID 686979 | chicken DT40 Tdp1-/-;hTDP1 cells + 20 nM CPT, ATP luminescence, 48 h | hit rate 12% among 420,000; note: potency is the fitted concentration of half-maximal effect; nearly all actives have a fitted effect of over 55% in size
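Cell growth measured by CellTiter-Glo luminescence after a minimum 48 h, 37 C compound exposure with 20 nM CPT in Tdp1-knockout DT40 cells stably expressing hTDP1, seeded 400/well; qHTS titration format.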
RORgamma inh: blocks mouse ROR gamma transcriptional activity; P51450; Drosophila S2 Gal4-RORgamma UAS-luciferase reporter, 20 h; hit rate 5.4% among 310,000; Potency, µM (doses to about 53.6 µM), without a hit: at the highest dose activity change, negative = inhibition, actives largely listed as inhibitors; AID 2551; note: potency is the fitted concentration of half-maximal effect; nearly all actives have a fitted effect of over 60% in size
Target sequence (P51450 whole entry, looked up, the tested form may be a part): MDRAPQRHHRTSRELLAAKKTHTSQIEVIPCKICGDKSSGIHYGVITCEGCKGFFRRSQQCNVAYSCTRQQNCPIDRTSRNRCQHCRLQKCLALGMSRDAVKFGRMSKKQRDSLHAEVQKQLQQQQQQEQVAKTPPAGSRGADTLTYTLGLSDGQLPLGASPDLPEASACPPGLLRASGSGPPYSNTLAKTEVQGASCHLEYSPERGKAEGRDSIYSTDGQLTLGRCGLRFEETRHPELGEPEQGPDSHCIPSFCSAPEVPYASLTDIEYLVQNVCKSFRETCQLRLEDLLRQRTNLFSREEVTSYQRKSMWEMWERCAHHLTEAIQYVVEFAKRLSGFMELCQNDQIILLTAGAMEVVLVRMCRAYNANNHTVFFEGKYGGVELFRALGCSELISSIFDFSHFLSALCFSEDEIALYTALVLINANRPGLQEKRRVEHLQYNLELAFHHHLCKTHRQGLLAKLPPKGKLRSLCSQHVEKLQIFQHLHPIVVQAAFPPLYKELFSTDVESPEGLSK
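Compounds are pin-transferred onto Drosophila Schneider cells expressing a copper-inducible Gal4–ROR gamma transactivation domain fusion. After 1 hr, copper sulfate is added to 700 uM final; luciferase is read 20 hr later.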
ELG1 DNA repair: ELG1-dependent DNA repair inhibition; Potency, µM (series often up to 46.1 µM), without a hit: top-dose activity change, negative = inhibition, usual class: inhibitors; hit rate 2.3% among 330,000; AID 504467; HEK293T ELG1-luciferase reporter, luminescence, 16 h; DNA damage induced by 5-fluorouridine; note: potency is the fitted concentration of half-maximal effect; nearly all actives have a fitted effect of over 55% in size
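HEK293T cells expressing luciferase-tagged ELG1 (2,000/well) received 5-Fluorouridine plus compound or DMSO for 16 hr at 37 °C. Luciferase was read by ONE-Glo luminescence after 30 min at room temperature.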
TDP1 cell noCPT: qHTS for Inhibitors of human tyrosyl-DNA phosphodiesterase 1 (TDP1): qHTS in cells in absence of CPT; hit rate 15% among 420,000; AID 686978, 2013; Potency, µM (series often up to 46.2 µM), without a hit: at the highest dose activity change, negative = growth inhibition, actives largely listed as inhibitors; DT40 Tdp1-/- hTDP1 cells, no CPT, ATP luminescence, 48 h; note: potency is the fitted concentration of half-maximal effect; nearly all actives have a fitted effect of over 55% in size
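Camptothecin absent (DMSO only). Human TDP1-complemented DT40 knockout cells, 400 cells/well, 37 °C for minimum 48 hr; ATP measured via CellTiter-Glo, 30 min dark incubation, luminescence.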
Active calls of the source: *; ? = inconclusive; / = no result shown; ! = not confirmed by another sample; [ ] = dose if it differs, or a comment. Unless noted, calls come from the whole dose curve; as a rule, active = well fitted curve in the direction sought with a large enough effect; inconclusive = small, poorly fitted or top-dose-only effect, or another doubt; inactive = no such curve, though single readings can be large; an effect the other way counts as inactive or inconclusive. % is set by controls: 0 for no effect and ±100 for the full control effect.

SMILES | VP16 counter | IL-1B inflam inh | TDP1 cell CPT | RORgamma inh | ELG1 DNA repair | TDP1 cell noCPT
O=C(Nc1ccccc1)Nc1nncs1 | 5% | -16 | ? | 15% | 2% | ?
Cn1nc(C(F)(F)F)c(C#N)c1N1CCN(c2ccccn2)CC1 | -10% | 18 | -23% | 25% | ? | ?
Nc1cc(C(=O)O)ccc1Sc1ccccc1C(=O)O | -1% | 6 | -3% | 18% | 11% | ?
COc1ccc(/C=N/NC(=O)c2cc(C(C)(C)C)[nH]n2)cc1COc1ccc(F)cc1F | 1% | -77* | ? | 17% | 16µM* | 23µM*
COc1ccc(C2c3[nH]c4ccccc4c3CCN2CCCn2cccn2)c(C)c1C (stereo unspecified) | 12% | -21 | 12µM* | -6% | ? | 13µM*
CCOc1ccc(NC(=O)c2ccc3c(SCC(=O)O)c4c(nc3c2)CCC4)cc1 | / | / | 15% | / | / | 11%
CCc1nc(Sc2nnnn2-c2ccccc2)c2c3c(sc2n1)CCCC3 | -5% | -81* | 16µM* | -7% | ? | 18µM*
CCOC(=O)c1cnc2ccc(C)cc2c1Nc1ccc(N(CC)CC)cc1 | / | / | 12µM* | / | / | 6.5µM*
Cc1nn(Cc2ccccc2Cl)c(C)c1NC(=O)c1ccn(C)n1 | -2% | 10 | 8.2µM* | 35% | -15% | 12µM*
CCOC(=O)N1CCC(NCCNC(=O)c2cccs2)CC1 | -2% | -15 | -7% | 0% | ? | -6%
O=C(c1cccc(S(=O)(=O)N2CCCC2)c1)N1CCN(c2ncccn2)CC1 | 2% | 11 | 21% | 22% | 8% | -27%
COc1cccc(C(=O)N=c2sc3c(C)ccc(OC)c3n2C)c1 | 1% | 22 | -1% | 34% | ? | ?
Cc1nc2ccc(CN(C)c3ccc(C(=O)N[C@@H](CCC(=O)O)C(=O)O)s3)cc2c(=O)[nH]1 | / | / | 0.0084µM* | / | / | 0.0042µM*
CCCCNC(=S)Nc1ccc2nc(N3CCN(CC)CC3)cc(C)c2c1 | -12% | ? | 23µM* | -2% | 0% | 23µM*
COc1ccc(C(=O)NCC2(c3ccccc3)CCOCC2)cc1[N+](=O)[O-] | 7% | 20 | ? | -3% | 0% | 29µM*
COCC(=O)Nc1cc(C(=O)N2CCCC2c2nccs2)c2c(c1)nc(-c1ccncc1)n2C (stereo unspecified) | / | / | 22% | / | / | -15%
FC(F)C(F)(F)c1cc(-c2ccc(Cl)cc2)n[nH]1 | 2% | / | 18µM* | 20% | ? | 18µM*
CCC(=O)N(Cc1cc(=O)[nH]c2ccccc12)c1ccc(C)cc1C | -3% | 23 | -10% | 16% | -5% | 9%
CCOC(=O)c1c(-c2ccc(OC)cc2)oc2ccc(OCc3ccccc3C)cc12 | / | / | -23% | / | / | ?
O=C(O)C(c1ccccc1)C1CCCCC1O (stereo unspecified) | / | 8 | 19% | / | / | -14%
CCn1nccc1NC(=O)c1csc([C@@H]2C[C@H](O)[C@@H](CO)O2)n1 | / | 22 | 11% | / | / | 0%
CCOC(=O)C(=O)Nc1cc([N+](=O)[O-])ccc1C | -9% | 0 | 2% | -1% | -2% | 1%
COc1cc(/C=C2\CC(C(C)(C)C)C/C(=C\c3cc(OC)c(OC)c(OC)c3)C2=O)cc(OC)c1OC (stereo unspecified) | -13% | -98* | 15µM* | ? | ? | 9.2µM*
C[C@H]1CN([C@@H](C)CO)S(=O)(=O)c2ccc(Br)cc2O[C@@H]1CN(C)Cc1ccccc1 | / | 0 | ? | / | / | 21µM*
COCCNC(=O)CCCN1C(=O)CCn2nc(-c3cccn3C)cc21 | / | / | -13% | / | / | 9%
SMILES | VP16 counter | IL-1B inflam inh | TDP1 cell CPT | RORgamma inh | ELG1 DNA repair | TDP1 cell noCPT
CCOc1cc(NS(=O)(=O)c2ccccc2)c(OCC)cc1NC(=O)c1ccco1 | 19% | 0 | ? | -18% | ? | 26µM*
Cc1cccc(NC(=O)c2ncn3c2C(=O)N(C)CC3)c1 | / | -21 | -11% | / | / | ?
Cc1cc(=O)n2nc(N3CCC(C(=O)Nc4c(C)cccc4C)CC3)sc2n1 | / | / | 1% | / | / | -15%
O=C(N/N=C/c1ccccn1)c1cc(-c2ccccc2Cl)n[nH]1 | -3%[10 µM] | -2 | ? | 16µM* | 3% | 18µM*
CCCCCCCC/C=C\CCCCCCCC(=O)N[C@@H](CO)Cc1ccc(O)cc1 | ? | / | 12µM* | 2% | / | 11µM*
COCCN(C(=S)Nc1cc(C)cc(C)c1)C(C)c1ccco1 (stereo unspecified) | 4%[10 µM] | -12 | ? | 8.9µM* | -17% | 26µM*
O=C(OCc1ccccc1)c1cccnc1 | 3% | / | ? | 1%[10 µM] | / | 9.4µM*
C/C(=N/NC(=S)Nc1cccc(C)c1)c1cccc([N+](=O)[O-])c1 | 10µM* | -21 | 12µM* | 2.8µM* | 0% | 13µM*
O=C(N/N=C/c1ccccn1)c1ccc([N+](=O)[O-])cc1Cl | ? | 14 | ? | 11µM* | ? | -19%
Cc1nc2ccccc2c(=O)n1NS(C)(=O)=O | 5% | -3 | 10% | 14% | 5% | 0%
Cc1nc(N2CCCC2)ncc1C(=O)Nc1ccc(F)cc1F | / | / | -11% | / | / | -8%
Cc1cccc(NC(=O)c2ccccn2)c1C | 6% | 0 | ? | 40% | ? | ?
COc1ccc2nc(/C=N/NC(=O)CCCCCNC(=O)OC(C)(C)C)ccc2c1 | -18% | -5 | 21µM* | -24% | ? | 18µM*
Cc1cccc(C)c1NC(=O)C(c1ccncc1)n1c(=O)c(-c2ccco2)nc2ccccc21 (stereo unspecified) | / | -13 | -29% | / | / | ?
Cc1ccc2nc(-c3ccccn3)c(NC3CCCC3)n2c1 | -2% | -14 | 1.3µM* | 4% | ? | 0.33µM*
CCOC(=O)c1ccc(Nc2nc3ccc(C(=O)c4ccccc4)cc3n3c(C)nnc23)cc1 | / | / | -22% | / | / | -18%
COc1ccc(-c2oc3c(c2C#CC2(O)CCCCC2)C(OC(C)=O)CCC3)cc1 (stereo unspecified) | / | 0 | ? | / | / | ?

Source: PubChem BioAssay (National Center for Advancing Translational Sciences (NCATS))
